# Experimental data published in PubChem BioAssay AID651820 (National Center for Advancing Translational Sciences (NCATS), 2012).
# Out of some 340,000 compounds screened, about 12,000 (3.5%) were called active. About 18% were inconclusive and are not listed. For the sample, actives were picked, then their nearest neighbours and some compounds at random. Values without a mark were called inactive. The call rests on the fitted dose curve; in most records, active means well fitted inhibition curve with a large enough effect; inconclusive means small, poorly fitted or top-dose-only effect, or another doubt; inactive means no such curve, though single readings can be large or run the other way.
# Assay: qHTS Assay for Inhibitors of Hepatitis C Virus (HCV)
# Settings: Huh7.5.1 HCVcc-Cre infection, luciferase reporter, 44 h; series mostly up to 41.8 µM; activity change, negative = inhibition: at the top concentration
# Procedure, shortened: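 Whole-lifecycle infectious HCVcc-Cre system; cells 1,000/well, compound then virus (~0.5 moi) added 4 h after plating, 44 h culture. Luciferase read 15 sec following 15 min substrate incubation, room temp.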
# On the % scale 0 is the no-effect control and ±100 the full control effect; potency means the concentration at half of the fitted maximal effect.
Compound,"activity change, negative = inhibition [%]",Potency
OC(c1ccc(Cl)cc1)C(CN1CCOCC1)c1ccccc1 (configuration not stated),12.9,
COc1cc2ccccc2cc1C(=O)N(CCN(C)C)c1nc2c(F)cccc2s1,,14.1 µM (active)
COc1ccc(S(=O)(=O)N2CCOCC2)cc1NC(=O)Cc1c(F)cccc1Cl,-2.06,
CC(=O)c1cc(CN2CCC(C(=O)Nc3cccc(-c4cscn4)c3)CC2)cs1,,10 µM (active)
O=C(CN1CCOCC1)Nc1cc(Cl)ccc1Cl,0.835,
C=CCOc1cccc(C2C(C(=O)c3ccc(C)o3)=C(O)C(=O)N2CCCn2ccnc2)c1 (configuration not stated),12.5,
O=C(CNC(=O)c1n[nH]c2ccccc12)Nc1cc(Cl)ccc1Cl,3.28,
CN(C(=O)CSc1nnc(-c2ccc(C(C)(C)C)cc2)n1C)C1CCS(=O)(=O)C1 (configuration not stated),6.07,
O=C(NNC(=S)NCc1ccccc1)c1ccc(OC(F)F)cc1,27.3,
COc1ccc(Cl)cc1NC(=O)CN(C)C(=O)c1ccc2n[nH]nc2c1,-1.24,
Cc1cccc(NC(=O)Cn2c(=O)n(Cc3ccccc3)c(=O)c3c(C)c(C)sc32)c1,,10 µM (active)
Cc1ccc(S(=O)(=O)N2CCN(C)CC2)cc1,19.8,
CCN1C[C@@H]2[C@@H]3C(=O)N(Cc4ccccc4)C(=O)[C@@H]3[C@](C)(C1=O)N2C(=O)c1ccc(C(C)(C)C)cc1,7.51,
O=C(COC(=O)c1ncc(Cl)c(Cl)c1Cl)NCc1ccccc1,1.03,
CSc1ccccc1NC(=O)c1cnc2sc(C)cn2c1=O,-27.8,
O=C(COC(=O)CN1C(=O)C2CCCCC2C1=O)Nc1ccc(F)c(F)c1F (configuration not stated),9.46,
S=c1[nH]c2ccccc2c2ccccc12,,11.2 µM (active)
Nc1c(N(Cc2ccco2)C(=O)c2cccc(F)c2)c(=O)[nH]c(=O)n1Cc1ccccc1,7.23,
CCCCNC(=O)CSc1nnc(-c2ccco2)n1C,11.8,
O=C(CCc1ccc(S(=O)(=O)N2CCOCC2)cc1)OCC(=O)c1ccc(Br)cc1,8.2,
O=C(CSc1ncnc2sccc12)NC1CCS(=O)(=O)C1 (configuration not stated),12.8,

Compound,"activity change, negative = inhibition [%]",Potency
N#Cc1ccc(CN2CCN(CC(=O)Nc3ccccc3C(=O)NC3CC3)CC2)cc1,-0.21,
CN(CC(=O)NCc1cccnc1)S(=O)(=O)c1cc(Cl)ccc1Cl,-1.4,
Cn1c(CNC(=O)c2ccco2)nnc1SCC(=O)N1CCN(c2ccccc2)CC1,19.3,
CC(=O)Nc1ccc(SC[C@H](Cc2ccccc2)N2CC[C@@H](C)CCC2=O)cc1,17.1,
COc1ccc(NS(=O)(=O)c2ccc(NC(=O)c3ccc(N(C)S(C)(=O)=O)cc3)cc2)cc1,,5.62 µM (active)
O=C(c1ccc(Cl)c(S(=O)(=O)N2CCCCCC2)c1)N1CCN(c2ccc(O)cc2)CC1,-27,
COc1ccccc1N(C)S(=O)(=O)c1ccc(C(=O)NC2CCCCCC2)cc1,,11.2 µM (active)
Cc1cc(Br)ccc1NC(=O)c1cnc(N2CCN(c3ccccn3)CC2)c2ccccc12,,2.51 µM (active)
COc1cccc(NC(=O)CS(=O)(=O)c2cn(CC(=O)N3CCOCC3)c3ccccc23)c1,10.8,
Cc1ccc(C)c(NC(=O)CN(C)C(=O)c2ccc3ncsc3c2)c1,36.6,
CCCCn1c(SCC(=O)N2CCCC2=O)nc2cc(S(N)(=O)=O)ccc21,14.2,
O=C(NNc1nc(N2CCCC2)nc(N2CCCC2)n1)c1ccccc1,-16.4,
CCOC(=O)N1CCN(Cc2nc3cc(NC(C)=O)ccc3n2C)CC1,10.3,
CC(=O)Nc1ccc(NC(=O)CSc2nnc(C3CC3)n2-c2ccccc2)cc1,-9.37,
COc1cc(OC)cc(-c2c(C#Cc3ccsc3)c3cc(-c4ccc(OC)cc4F)ccc3n2C)c1,8.06,
CN(C(=O)COC(=O)c1cc(-c2ccco2)nc2ccccc12)C1CCS(=O)(=O)C1 (configuration not stated),-5.06,
CC[C@]1(C(=O)OC)[C@H]2C(=O)N(Cc3ccccc3)C(=O)[C@H]2[C@H]2CN=C(SCc3ccccc3)N21,-13.1,
CCOC(=O)c1c(-c2ccccc2)oc2ccc(OCC(N)=O)cc12,,10 µM (active)
COC(=O)CNS(=O)(=O)c1ccc(OC)cc1,32.7,
Cc1cccc(NC(=O)c2ccc3c(=O)n(CC4CCCO4)c(=S)[nH]c3c2)c1 (configuration not stated),,11.2 µM (active)
NC(=O)c1ncn([C@@H]2O[C@H](CN=C3NS(=O)(=O)c4ccccc43)[C@@H](O)[C@H]2O)n1,13.5,

Compound,"activity change, negative = inhibition [%]",Potency
CN(C)CCOc1ccc(Cl)cc1C(C)(C)C,2.11,
CCN(C(=O)CSc1cccc[n+]1[O-])c1ccccc1,1.01,
Cc1ccccc1NC(=O)Cn1c(=O)n(CC2CCCO2)c(=O)c2ccccc21 (configuration not stated),14.2,
CC1CCCCC12NC(=O)N(CC(=O)OCc1c(F)cccc1Cl)C2=O (configuration not stated),12.2,
COc1ccc(C)cc1NC(=O)NCc1ccccn1,0.829,
COc1cc(/C=C/C(=O)OCC(=O)NC2CC2)cc(OC)c1OC,-13.3,
CCOc1ccc(CCNC(=O)COC(=O)c2c(OC)cccc2OC)cc1OCC,-15.3,
CCCCCCOC(=O)NCC(O)c1ccccc1 (configuration not stated),6.95,
O=C(Nc1ccc(N2CCN(C(=O)C3CC3)CC2)cc1)c1cccs1,-3.63,
NC(=O)C1(Nc2ccc([N+](=O)[O-])cc2)CCCC1,-3,
Cc1cc(F)ccc1S(=O)(=O)Nc1ccc(C(=O)N(C)Cc2ccco2)cc1,4.73,
CCn1c(COc2ccc(OC)cc2)nnc1SCC(=O)Nc1cc(OC)ccc1OC,,1.26 µM (active)
CCN(CC)S(=O)(=O)c1ccc(NC(=O)c2cnc(C)cn2)cc1,2.31,
O=C(COc1ccccc1Cl)N1N=C(c2cccs2)CC1c1ccco1 (configuration not stated),-14.1,
Cc1cccc[n+]1CC(=O)c1ccccc1,-7.73,
COc1ccc2c(CC(=O)NNC(=O)c3ccccc3F)coc2c1,6.42,
Cc1cc(/C=N/NC(=O)c2cccnc2)c(C)n1CC(C)C,8.27,
CCc1cc2c(NC3CCCC3)ncnc2s1,,10 µM (active)
CCCCn1c(N)c(N(CC(C)C)C(=O)c2cnc(C)cn2)c(=O)[nH]c1=O,31.4,
COc1cccc(/C=N/Nc2ncc(C(F)(F)F)cc2Cl)c1O,,5.62 µM (active)
